# Sampled rows, rich in hits. Any-hit rate of the full collection: about 9.5%.
# NPSR antagonist: blocks cAMP signaling of the human neuropeptide S receptor. Q6W5P4. Potency, µM (highest dose often 38.3 µM), most hits filed as inhibitors. 220,000 tested, 1% active. CHO-NPSR cells, cAMP TR-FRET, antagonist mode; further: nearly all actives have a fitted effect of over 50% in size
# Tau fibril ThT: tau fibrillization inhibition (ThT binding) | P10636 | recombinant tau K18 P301L, heparin-induced fibrillization, ThT fluorescence | Potency, µM (doses to about 57.4 µM), actives largely listed as inhibitors | 270,000 tested, 2.1% active | AID 1460; further: nearly all actives have a fitted effect of over 55% in size
# Target sequence (P10636 561-689 P618L limits assumed): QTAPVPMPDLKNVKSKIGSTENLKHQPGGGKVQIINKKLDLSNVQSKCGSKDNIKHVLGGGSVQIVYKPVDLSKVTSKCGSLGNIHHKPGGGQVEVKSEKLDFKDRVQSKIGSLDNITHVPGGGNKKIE
#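 Fibril formation assay: tau K18 P301L at 15 uM with trace Alexa 594 label, heparin inducer 20 uM, pH 7 sodium acetate buffer, 37 C for 6 hr; endpoint ThT signal.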
# HPGD block: inhibitors of human 15-hydroxyprostaglandin dehydrogenase (HPGD) | purified HPGD, NADH fluorescence kinetic, PGE2 substrate | Potency, µM, hits mostly inhibitors | 150,000 tested, 4.3% active | AID 894; active means well fitted inhibition curve with a large enough effect, not every such curve was filed as active; inconclusive means small, poorly fitted or top-dose-only effect, or another doubt; inactive means no such curve, though single readings can be large or run the other way
# Target sequence (P15428 whole entry, looked up): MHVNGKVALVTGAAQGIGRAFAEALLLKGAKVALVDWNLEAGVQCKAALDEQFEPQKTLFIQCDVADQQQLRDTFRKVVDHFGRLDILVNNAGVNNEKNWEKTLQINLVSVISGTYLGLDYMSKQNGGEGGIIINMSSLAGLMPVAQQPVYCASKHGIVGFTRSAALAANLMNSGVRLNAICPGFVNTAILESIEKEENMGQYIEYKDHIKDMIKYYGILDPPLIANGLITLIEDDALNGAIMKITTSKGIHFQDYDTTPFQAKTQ
#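 20 nM HPGD preincubated 15 min at room temperature with compound in 50 mM Tris-HCl pH 8, 0.01% Tween 20. Started with 1 mM NAD+ and 30 uM prostaglandin E2; NADH fluorescence (360/450 nm) read 5 times over 30-s intervals, last minus first.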
# ALDH1A1 block: inhibitors of human aldehyde dehydrogenase 1A1 | P00352 | Purified ALDH1A1, NADH fluorescence, propionaldehyde substrate | Potency, µM (top dose mostly 75.3 µM), usual class: inhibitors | 220,000 tested, 7.3% active | AID 1030; active means well fitted inhibition curve with a large enough effect, not every such curve was filed as active; inconclusive means small, poorly fitted or top-dose-only effect, or another doubt; inactive means no such curve, though single readings can be large or run the other way
# Tau fluor counter: counter-screen for tau fibril formation inhibitors; Potency, µM (doses to about 57.7 µM); tau K18 P301L Alexa594 fluorescence, heparin fibrillization; 280,000 tested, 0.93% active; further: nearly all actives have a fitted effect of over 55% in size
#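 Human tau K18 P301L (15 uM unlabeled, 0.24 uM Alexa 594-labeled) in 100 mM sodium acetate pH 7 with 20 uM heparin, 6 hr at 37 C. ThT 30 uM added, 1 hr ambient; Alexa 594 FP and total fluorescence read at 555/632 nm.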
# Tau FP inhib: inhibitors of human tau fibril formation | K18 P301L tau heparin fibrillization, Alexa594 FP, 6 h | Potency, µM (titrated, usually from 57.7 µM), hits mostly inhibitors | 280,000 tested, 0.39% active | AID 1468; further: nearly all actives have a fitted effect of over 55% in size
#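 Human K18 P301L fragment (15 uM unlabeled plus 0.24 uM Alexa 594-labeled) in 100 mM sodium acetate pH 7 with compound, aggregation induced by 20 uM heparin for 6 hr at 37 C. ThT (30 uM) added for 1 hr, then Alexa 594 FP read.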
# A number is an active result; n = inactive; u = inconclusive; x = no result given; ! = repeats disagree; [ ] = dose if it differs, or a comment. Unless noted, the call rests on the fitted dose curve; in most records, active means well fitted curve in the direction sought with a large enough effect; inconclusive means small, poorly fitted or top-dose-only effect, or another doubt; inactive means no such curve, though single readings can be large; an effect the other way counts as inactive or inconclusive.
SMILES,NPSR antagonist,Tau fibril ThT,HPGD block,ALDH1A1 block,Tau fluor counter,Tau FP inhib
O=C(NC(=S)NCCSc1ccccc1)c1cccnc1,n,n,n,14µM,n,n
O=[N+]([O-])c1cc(-c2ncccn2)c([N+](=O)[O-])s1,u,11µM,28µM,2.2µM,u,n
CC(C)(C)OC(=O)NCCCCCc1nnc(SCc2ccccc2)o1,u,n,x,x,n,n
CCOC(=O)C1=C(c2ccccc2)O/C(=C(/C#N)C(F)(F)F)S1,7.9µM,16µM,n,n,u,u
O=C(N/N=C/c1c[nH]c2ccccc12)C1CC1(c1ccccc1)c1ccccc1 (stereo unspecified),u,n,x,n,7.1µM[quencher],n
COC(=O)N1CCCc2cc(S(=O)(=O)NCc3ccccc3)ccc21,x,n,x,x,n,n
Cc1cccc(C)c1NC(=O)C1c2cccc[n+]2CC(=O)N1Cc1ccc2c(c1)OCO2 (stereo unspecified),n,n,x,u,n,n
COc1ccc(C(=O)NC(=S)Nc2ccc(S(=O)(=O)Nc3cc(C)on3)cc2)cc1OC,n,n,x,x,n,n
CCN(Cc1ccccc1)c1ccc(/C=N/NS(=O)(=O)c2cccc([N+](=O)[O-])c2)cc1,n,u,n,6.31µM,7.94µM[quencher],n
COCCCNC(=O)C1CCC(CNS(=O)(=O)c2ccc(C)cc2)CC1 (stereo unspecified),n,n,x,11µM,n,n
CCNc1ccc(N=Nc2c(C)n(C)n(-c3ccccc3)c2=O)cc1,n,16µM,x,u,n,n
CN1CCN(C2=C(Cl)C(=O)N(c3cccc(Cl)c3)C2=O)CC1,n,22µM,n,u,u,u
O=C(N/N=C/c1ccncc1)C1CC1(c1ccccc1)c1ccccc1 (stereo unspecified),n,u,x,x,u,n
COc1ccc2c(=O)c3c(=O)n(-c4ccc(C)cc4)c(-c4ccccc4)nc3oc2c1,n[7.67 µM],n,x,x,n,n
COc1cc(C)c(Cc2cnc(N)nc2N)cc1OC,n,n,x,x,n,n
COc1ccc(C(=O)N2CCC3(CCCN(c4ccccc4)C3)CC2)cc1,x,x,n,u,x,x
CC(C)c1nc2ccccc2n1CC(O)COC1CCCCC1 (stereo unspecified),n,n,x,28µM,n,n
COc1ccc(/C=N/NC(=O)CCn2c3ccccc3c3ccccc32)cc1O,n,u,n,n,18µM[quencher],n
O=C(OCC(=O)N1CCN(C(=O)c2ccco2)CC1)c1ccccc1OCc1ccc(Cl)cc1,n,n,n,n,n,n
C=C1c2cc3c(cc2NC(=S)N1Cc1ccccc1)OCO3,n,u,x,x,u,n
O=C(Nc1ccccc1)N1CCCC2(CCNCC2)C1,x,x,n,n,x,x
CNC(=O)/C(C#N)=C\c1cc(C)n(-c2ccc(N3CCOCC3)cc2)c1C,n,n,x,u,n,n
Cc1ccsc1/C=N/N1CCN(Cc2ccccc2)CC1,n,u,x,15.8µM,n,n
S=c1[nH]ncn1/N=C/c1ccc(Br)cc1,u,n,22µM,32µM,n,n
O=[N+]([O-])c1ccc(Sc2ccccc2)nc1,n,n,n,n,n,n
SMILES,NPSR antagonist,Tau fibril ThT,HPGD block,ALDH1A1 block,Tau fluor counter,Tau FP inhib
CCC(=O)N1c2ccccc2CC1C(=O)NCCN1CCN(c2cccc(C(F)(F)F)c2)CC1 (stereo unspecified),x,n,x,x,n,n
CCOC(=O)c1c(NC(=S)Nc2ccc(OCC)cc2)sc2c1CCN(C)C2,n,u,x,23.8µM,n,n
O=[N+]([O-])c1cc(Cl)c(O)c2ncccc12,n,13µM,x,u,n,n
CCOC(=O)c1c(C)sc(-c2c(-c3ccc4c(c3)OCCO4)[nH]c3c2c(=O)n(C)c(=O)n3C)c1O,x,n,x,x,u,u
Cc1cc2nc([C@H](C)C(=O)c3ccc(Cl)cc3)c(=O)[nH]c2cc1C,x,x,n,n[13.5 µM],x,x
N#CC1=C2SCC(O)(c3ccccc3)N2C(=O)CC1c1ccccc1F (stereo unspecified),n,u,n,u,n,n
Cc1ccnc2nc(C(=O)Nc3ccc4c(c3)OCO4)nn12,n,n,n,n,n,n
Cc1ccsc1/C=N/n1c(-c2cccnc2)n[nH]c1=S,n,n,u,u,n,n
N#Cc1ccc(NC(=O)COCc2cc(-c3ccc(F)cc3)on2)cc1,x,n,x,x,n,n

# From PubChem BioAssay
